# Bioassay records deposited in PubChem by National Center for Advancing Translational Sciences (NCATS).
# HTT aggregate: reduces HttQ103-GFP aggregates in PC12 cells. PC12 HttQ103-GFP aggregates, Acumen cytometry, 40 h. Potency, µM (doses to about 46.1 µM), without a hit: at the highest dose activity change, negative = inhibition, most hits filed as inhibitors. 1.1% of 220,000 active. AID 1688; further: potency means the concentration at half of the fitted maximal effect; on the % scale 0 is the no-effect control and ±100 the full control effect; nearly all actives have a fitted effect of over 60% in size
#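 Ecdysone-promoter PC12 model expressing HTT exon 1 Q103 fused to GFP, induced by tebufenozide at 100 nM final. Compounds titrated; aggregates sized 1–25 µm scored on a 488 nm laser cytometer.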
# HPGD inh: blocks human HPGD enzyme activity; P15428; purified HPGD, NADH fluorescence kinetic, PGE2 substrate; Potency, µM, without a hit: at the highest dose activity change, negative = inhibition, hits mostly inhibitors; 4.3% of 150,000 active; active means well fitted inhibition curve with a large enough effect, not every such curve was filed as active; inconclusive means small, poorly fitted or top-dose-only effect, or another doubt; inactive means no such curve, though single readings can be large or run the other way; further: potency means the concentration at half of the fitted maximal effect; on the % scale 0 is the no-effect control and ±100 the full control effect
#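 NADH formation kinetics: reaction with 30 uM PGE2 and 1 mM NAD+ (final), 20 nM enzyme, Tris-HCl pH 8 with Tween 20, after 15 min compound preincubation at room temperature. Fluorescence change, last versus first of five reads.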
# ALDH1A1 block: blocks purified human ALDH1A1 activity | Purified ALDH1A1, NADH fluorescence, propionaldehyde substrate | 7.3% of 220,000 active | Potency, µM (highest dose often 75.3 µM), inactives show at the top dose activity, negative = inhibition, usual class: inhibitors; active means well fitted inhibition curve with a large enough effect, not every such curve was filed as active; inconclusive means small, poorly fitted or top-dose-only effect, or another doubt; inactive means no such curve, though single readings can be large or run the other way;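 further: potency means the concentration at half of the fitted maximal effect; plate controls were no enzyme wells and a reference inhibitor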
# CBFb RUNX1 block: blocks binding between human CBF-beta and RUNX1; Potency, µM (highest dose often 59.8 µM), without a hit: at the top dose activity, negative = inhibition, hits mostly inhibitors; AID 1477; AlphaScreen CBFb-His/RUNX1-biotin binding, biochemical; 230,000 tested, under 10 active; further: % of control where 0% means no effect
# Target sequence (Q01196 whole entry, looked up): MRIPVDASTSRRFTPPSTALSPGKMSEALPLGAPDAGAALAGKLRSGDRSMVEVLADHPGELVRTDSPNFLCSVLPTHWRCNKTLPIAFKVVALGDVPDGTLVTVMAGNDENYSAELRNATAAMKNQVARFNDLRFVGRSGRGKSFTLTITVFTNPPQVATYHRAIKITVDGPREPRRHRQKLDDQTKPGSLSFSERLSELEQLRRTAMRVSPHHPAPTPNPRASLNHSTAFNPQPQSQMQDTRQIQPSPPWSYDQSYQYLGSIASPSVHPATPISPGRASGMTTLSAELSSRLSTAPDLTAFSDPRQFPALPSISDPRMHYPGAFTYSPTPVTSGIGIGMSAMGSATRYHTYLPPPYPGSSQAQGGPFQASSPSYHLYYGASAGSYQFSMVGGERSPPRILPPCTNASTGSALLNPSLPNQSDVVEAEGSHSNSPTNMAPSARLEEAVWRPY
# Target sequence (Q13951 whole entry, looked up): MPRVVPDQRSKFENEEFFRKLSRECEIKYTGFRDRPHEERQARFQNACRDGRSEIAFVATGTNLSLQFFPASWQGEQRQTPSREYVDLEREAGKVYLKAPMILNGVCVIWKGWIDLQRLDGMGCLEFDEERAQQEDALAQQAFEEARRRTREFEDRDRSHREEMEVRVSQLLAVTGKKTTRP
#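 Inhibition was taken as any reduction in AlphaScreen signal from the CBF-beta–RUNX1 pair (His and biotin tags, 30 nM each), measured after compound (15 min) and bead (90 min) incubations at room temperature.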
# PNC inhibitor: inhibitors of perinucleolar compartment assembly; PC3M PTB-GFP, PNC prevalence imaging, 16 h; active compounds read low; AID 2417; activity change (PNC), negative = inhibition, % at 10 µM; 3.1% of 140,000 active;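 active means readout at or below -70, meaning at least 70% loss of cells showing the perinucleolar compartment, a nuclear body marking cancer cells; inconclusive means readout between -30 and a set limit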;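 further: plate controls were DMSO wells for no effect and camptothecin positive control wells for full effect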
#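 PC3M cells stably expressing PTB-GFP, 750–1000 cells/well, treated 16 h at 37 °C with compound (23 nl of library stock), in duplicate. After paraformaldehyde fixation and Hoechst stain, imaged at 20x; PNC prevalence scored by image analysis.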
# HTT cytoprotect: Huntington cell model cytoprotection by ATP luminescence; PC12 HTT-Q103 induced, cytoprotection, ATP luminescence, 40 h; Potency, µM (titrated, usually from 56.4 µM), for the others: cytoprotection (ATP increase), most hits filed as activators; 0.14% of 230,000 active; further: potency means the concentration at half of the fitted maximal effect; % of control where 0% means no effect; nearly all actives have a fitted effect of over 45% in size
#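 Rat PC12, Q103 Htt exon1-GFP fusion, ecdysone promoter; tebufenozide inducer 100 nM final; compound titration; qHTS, 1500 cells/well; ATPlite luminescent read.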
# * marks the source's active call; other numbers are inactive results; ? = inconclusive; / = no result given; [ ] = another dose, or the depositor's remark. In the library only some 11% were active in any assay of this set; here they are far more common. Unless noted, the call rests on the fitted dose curve; in most records, active means well fitted curve in the direction sought with a large enough effect; inconclusive means small, poorly fitted or top-dose-only effect, or another doubt; inactive means no such curve, though single readings can be large; an effect the other way counts as inactive or inconclusive.
SMILES,HTT aggregate,HPGD inh,ALDH1A1 block,CBFb RUNX1 block,PNC inhibitor,HTT cytoprotect
S=C(Nc1cccc(Cl)c1)Nc1cccc2cnccc12,?,?,3.2µM*,-2%,13,-98%[10 µM]
O=C(CSc1ccsc1[N+](=O)[O-])NCCc1ccc(Cl)cc1,10%,-11%,17%,4%,?,17%
O=C(O)Cc1csc(Nc2cccc(Cl)c2)n1,-14%,-5%,9%,-4%,?,17%[10 µM]
CCCn1c(NCc2cccc(OC)c2OC)nc2ccccc21,9%,-3%,14%,6%,45,-9%
O=C(O)C(=O)/C(=C\c1ccc([N+](=O)[O-])cc1)c1ccc2ccccc2n1,-16%,/,11µM*,-14%,/,-83%
Cc1ccc(OCCCCNC2CCCC(C)C2C)c(C)c1 (centres undefined),-5%[9.22 µM],/,-5%,-4%,/,-34%
COc1cc2c(cc1OC)C1(Nc3c-2c(C)nn3-c2ccccc2)C(=O)Nc2ccccc21 (centres undefined),-5%,-5%,?,-2%,-7,3.5µM*
Oc1c(Cl)cc(CN(Cc2cc(Cl)c(O)c(Cl)c2)C2CCCCC2)cc1Cl,/,-3%,5%[13.5 µM],/,/,-2%[10 µM]
CCCCCCCNC1=CC(=O)CC(c2ccco2)C1 (centres undefined),?,-9%,25µM*,-8%,1,40%[10 µM]
N#CC(C(=O)NC1CCCCC1)c1nc2ccccc2nc1N1CCCCC1 (centres undefined),/,/,/,/,/,6%[0.074 µM]
COc1ccc(C(=O)Nc2cc(C(=O)c3ccccc3)c(C)oc2=O)cc1,11%[9.22 µM],-11%,20µM*,0%,-6,-35%
CCOC(=O)Nc1sc2c(c1C(=O)OCC)CCC2,5%[9.22 µM],-20%,?,9%,13,-1%
Cc1ccc(/C=N/c2sc3c(c2C#N)CCC3)s1,11%,-22%,25µM*,3%,-9,-14%[10 µM]
CC(=O)c1ccc(NC(=O)CSc2nnc(Cc3cccn3C)n2-c2ccc(F)cc2)cc1,14%,1%,13µM*,-14%,?,-5%
S=C(NCCOCCOCCNC(=S)Nc1ccccc1)Nc1ccccc1,-8%,/,13µM*,-1%,/,-15%
O=C(NC1CC1)C1=C[C@H](c2c[nH]c3ccccc23)C[C@H](OCCCCO)O1,-18%[9.22 µM],/,/,4%,/,13%[10 µM]
O=C(Cn1c2[n+](c3ccc(C(F)(F)F)cc31)CCCCC2)Nc1ccc(Br)cc1,23%,/,2%,5%,/,-57%
Cc1ccc(NC(=O)C(=Cc2ccc(C(=O)O)cc2)C(=O)Nc2ccc(C)cc2C)c(C)c1,?,/,/,-2%,/,?
CC(=O)c1c(N(C)C)ccnc1C(F)(F)F,-14%,-12%,9%,2%,6,25%
CCCCCCCCCCCCCCCCOCCOCCOCCOCCOCCOCCOCCOCCOCCOCCOCCOCCOCCOCCOCCOCCOCCOCCOCCOCCO,?,/,/,/,/,-98%
COc1ccc(CCNC(=O)CN2CCN(c3cccc(C(F)(F)F)c3)CC2)cc1,-7%,-9%,3%,0%,30,3%
C/C=C(/CC[C@@H](C)[C@H]1CCC2C3=CC[C@H]4[C@H](C)[C@@H](O)CC[C@]4(C)C3CC[C@@]21C)C(C)C (some centres undefined),/,-12%,?,5%,/,-31%
Cc1cc(C(=O)N/N=C2\CC(=O)CC(C)(C)C2)c(C)n1-c1ccccc1,0%,-22%,?,-1%,-95*,/
O=C(Oc1c(CN2CCOCC2)cc(Cl)c2cccnc12)c1cccs1,1.3µM*,/,?,?,/,-97%[10 µM]
CCc1ccc(C(=O)c2cnc3ccc(OC)cc3c2N2CCN(CC)CC2)cc1,14%,/,18µM*,17%,/,-36%
SMILES,HTT aggregate,HPGD inh,ALDH1A1 block,CBFb RUNX1 block,PNC inhibitor,HTT cytoprotect
COc1ccc(/C=N/N=C2/NC(=O)C(CC(=O)O)S2)cc1OS(=O)(=O)c1ccccc1 (centres undefined),-4%,/,?,-10%,/,-31%
CC12CCC=CC1C(c1ccoc1)N(Cc1ccccc1)C2=O (centres undefined),/,/,/,-2%,/,/
O=C(N/N=C\c1ccccc1O)c1ccccc1O,/,?,9%,4%[21.7 µM],/,-71%[1.9 µM]
O=C(Cn1c(O)c(N=NC(=O)c2ccncc2)c2ccccc21)Nc1ccccc1,11%[9.22 µM],/,/,-1%,/,10%[10 µM]
Cc1ccc2cc(/C=C(\C#N)C(N)=O)c(N3CCCCC3)nc2c1,-17%,-16%,11µM*,-3%,-15,-4%[10 µM]
COc1ccc(NS(=O)(=O)c2ccc(NC(=S)NC(=O)c3cccnc3)cc2)nn1,11%,/,15µM*,-7%,/,-93%
CC1=NNC(=O)C1CC(=O)N/N=C/C(Br)=C/c1ccccc1 (centres undefined),-2%[9.22 µM],/,/,-1%,/,7%[10 µM]
O=C(O)CNC(=O)c1ccc([N+](=O)[O-])cc1,/,-9%,1%,25%[21.7 µM],/,-19%
Cc1ccc(-n2c(N)c(C(=O)Nc3ccccc3F)sc2=S)cc1C,-18%,/,10µM*,?,/,-7%
Cc1nc(Cl)c2c(n1)N(CC(N)=O)C(=O)CO2,-10%,-6%,7%,-8%,-109*,/
COC(=O)C1=C(C)N(Cc2ccc(OC)cc2)C(=O)C1,?,-20%,3%,6%,24,6%[10 µM]
COc1ccc(N(C(=O)Cc2cccs2)C2C=CS(=O)(=O)C2)cc1 (centres undefined),21%,/,28µM*,9%,/,-9%
CCOC(=O)Cc1csc(SCn2nnc3ccccc3c2=O)n1,-17%,-22%,?,6%,-9,13%[10 µM]
Cc1ccccc1C#N,/,-1%,3%,5%[21.7 µM],/,0%
CNc1nc2[nH]c(=O)c3c(c2s1)OC(N)=C(C#N)C3c1cccc(F)c1 (centres undefined),21%,?,7.1µM*,-4%,-13,-11%
CCOC(=O)c1nn(-c2ccc(C)cc2)c(=O)c2c(N)scc12,-19%,-16%,18µM*,2%,?,16%[1.9 µM]
CCCCNC(=O)C1COc2ccccc2O1 (centres undefined),7%,16µM*,5%,3%,4,-1%
S=C(NCc1ccccc1)NCc1ccccc1,11%,14µM*,?,1%,-22,8%
CCNc1ncc2nc(-c3cccc(C#N)c3)c(=O)n(Cc3cccc(OC)c3)c2n1,/,/,11%,/,/,-2%
C/C(CCN1CCCc2nc(C)c(C)cc21)=N\OC[C@@H](O)COCc1ccco1,/,/,?,8%[13.1 µM],/,4%[10 µM]
